Laboratory results published in PubChem BioAssay (NCI).
About 79,000 compounds went through this panel and 15% of them were active in at least one assay; those are over-represented in the sample as a whole. No stated cut-off is given here; in the data, active means growth inhibition above about 70%; inactive means the rest.

Experiments:
[1] = NCI Yeast Anticancer Drug Screen. Data for the rad50 strain (AID 155);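 further: 0% = growth of vehicle-only cultures of the same strain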; details: S. cerevisiae rad50 strain growth inhibition; at 50.0 µM; stronger effect = higher value
Outline: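 A DNA repair-deficient yeast mutant serves as the test organism; compound-induced growth inhibition is calculated against vehicle-treated cells.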

[2] = NCI Yeast Anticancer Drug Screen. Data for the mec2-1 strain (AID 157); details: S. cerevisiae mec2-1 strain, at 50.0 µM, stronger effect = higher value
Outline: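 Growth inhibition is read against vehicle-treated controls after compound exposure of the mec2-1 yeast strain, which is defective in DNA damage repair or cell cycle control.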

[3] = NCI Yeast Anticancer Drug Screen. Data for the sgs1 mgt1 strain (AID 161);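 further: 0% = growth of cultures given vehicle only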; details: S. cerevisiae sgs1 mgt1 strain, at 50.0 µM, stronger effect = higher value
Outline: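 Percent growth inhibition was derived by comparing compound-exposed mutant yeast with vehicle-exposed cultures. The strain carries alterations in DNA damage repair.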

[4] = NCI Yeast Anticancer Drug Screen. Data for the cln2 rad14 strain (AID 165);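 further: 0% = growth equal to vehicle treated cultures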; details: S. cerevisiae cln2 rad14 strain, at 50.0 µM, stronger effect = higher value
Outline: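 Growth inhibition, relative to vehicle-treated controls, is the read-out. The test organism is a yeast strain with defined genetic alterations, cln2 rad14.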

[5] = NCI Yeast Anticancer Drug Screen. Data for the bub3 strain (AID 167); details: S. cerevisiae bub3 mutant strain, at 50.0 µM, stronger effect = higher value
Outline: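 Inhibition values come from growth of compound-treated mutant yeast normalised to vehicle-treated controls.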

[6] = NCI Yeast Anticancer Drug Screen. Data for the mlh1 rad18 strain (AID 175); details: S. cerevisiae mlh1 rad18 strain growth inhibition; at 50.0 µM; stronger effect = higher value
Outline: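 Cells of a genetically altered yeast strain, deficient in DNA damage repair, were treated with compound. Their growth was then compared with that of vehicle-treated cultures to give inhibition.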

Measured: growth inhibition

COC(=O)/C(C#N)=C\n1c(=S)[nH]c2ccccc21
inactive: [1] -14.2% | [2] 2.55% | [3] -16.4% | [4] 17.4% | [5] -4.9% | [6] -8.35%

CC(NC(=O)OC(C)(C)C)C(=O)C(N)=O (stereo not given)
inactive: [1] -16.2% | [2] 2.7% | [3] -27.9% | [4] 19.1% | [5] 8.25% | [6] -11.5%

Cc1ccc(C(C)C)c(O)c1NC(=S)N/N=C\c1cc(Cl)ccc1O
inactive: [1] -4.55% | [2] 22.8% | [3] -13.9% | [4] 7.6% | [5] -14.2% | [6] 17.4%

C/C=C/C=C/c1nc(C#N)c(N)o1
inactive: [1] -7.6% | [2] -2.2% | [3] 1.55% | [4] 12.7% | [5] 15.3% | [6] -3.55%

CC1=C(C(=O)NNC(=O)c2ccccc2)CC(C(=O)NNC(=O)c2ccccc2)=C(C)N1
inactive: [1] -24.3% | [2] 14.5% | [3] 1.85% | [4] -34.6% | [5] -13.2% | [6] -28.6%

CC(=O)OC1CC(OC(C)=O)C(OC(C)=O)C(C)O1 (stereo not given)
inactive: [1] 1.15% | [2] 17.9% | [3] 4.7% | [4] -15.7% | [5] -1.85% | [6] 5.45%

Cc1ccc([N+](=O)[O-])c2c(NCCNC(=O)Cn3ccnc3[N+](=O)[O-])ccnc12
inactive: [1] 15.8% | [2] 4.3% | [3] 8.25% | [4] -0.7% | [5] 16.4% | [6] 12.3%

CC1=CC(c2ccccc2)(c2ccccc2)c2ccccc21
inactive: [1] 0.1% | [2] 3% | [3] 5% | [4] -19.1% | [5] 1.7% | [6] -17.4%

CC1c2ncnc(N)c2CN1C(=O)c1ccccc1 (stereo not given)
inactive: [1] 4.55% | [2] -6.85% | [3] -3.15% | [4] -20.2% | [5] 6.75% | [6] -4.55%

Cn1c(C=O)cc2c(Cl)nccc21
inactive: [1] -35.5% | [2] -17.4% | [3] -11.8% | [4] -54.9% | [5] -10.1% | [6] -1.15%

CC1OC(c2ccc3c(c2O)C(=O)C2=C(C3=O)C3(O)C(=O)CC(C)(O)CC3(O)C=C2)CC(O)C1O (stereo not given)
inactive: [1] -19.2% | [2] -23.1% | [3] -19.4% | [4] -8.1% | [5] -21.8% | [6] -5.5%

O=C(Nc1ccccc1Cl)Oc1ccc(Cl)cc1Cl
inactive: [1] 3.5% | [2] 20.1% | [3] 7.4% | [4] -15.1% | [5] -6.05% | [6] -9.45%

CCOC(=O)Oc1cc2c(ccn2C)c2c1c1ccccc1n2C(=O)OCC
inactive: [1] 2.25% | [2] -1.8% | [3] -26.6% | [4] 8.9% | [5] 13.6% | [6] 0.4%

O=C1CCC(=O)N1Cc1ccc(Cl)cc1
inactive: [1] -4.7% | [2] 5.5% | [3] -1.1% | [4] -13.6% | [5] -3.8% | [6] -4.1%

c1ccc2cc3c(cc2c1)oc1cc2ccccc2cc13
inactive: [1] -14.1% | [2] -9.05% | [3] -4.8% | [4] -6.1% | [5] -5.7% | [6] -10%

O=COC1CC2CC1c1ccccc12 (stereo not given)
inactive: [1] 4.8% | [2] -9.7% | [3] -1.7% | [4] -7.8% | [5] -3.85% | [6] 6.8%

S=c1nc[nH]c2c1CNC2
inactive: [1] -8.2% | [2] 10.9% | [3] -5.4% | [4] 1.7% | [5] 5.25% | [6] -6.15%

O=C(NC1(C(=O)O)CCCC1)c1ccccc1
inactive: [1] -34.5% | [2] -27.2% | [3] -12.7% | [4] -31.7% | [5] -4.35% | [6] 0.7%

O=C(n1[nH]c(=O)n(-c2ccc([N+](=O)[O-])cc2)c1=O)C(Cl)(Cl)Cl
inactive: [1] 7.9% | [2] -15.3% | [3] 22.5% | [4] 7.6% | [5] 12.7% | [6] -28.9%

Cc1cc(=O)n(-c2ccccc2)c(=O)n1-c1nc2ccccc2[nH]1
inactive: [1] 19% | [2] -8.4% | [3] 14.7% | [4] 3.65% | [5] -4.35% | [6] 32%

O=C(O)c1ccccc1C(=O)Nc1ccc2ccccc2c1
inactive: [1] 15.9% | [2] -4.6% | [3] 5% | [4] 2.6% | [5] 7.55% | [6] 18.9%

CCOC(=O)CN(c1c(C)cc(C)c(N(CC(=O)OCC)S(=O)(=O)c2ccccc2)c1C)S(=O)(=O)c1ccccc1
inactive: [1] 40.5% | [2] 8.95% | [3] 24.8% | [4] -9.2% | [5] 4.5% | [6] 19.9%

CCOc1ccc(/C=C2/NC(=S)N(CN3CCCCC3)C2=O)cc1
inactive: [1] 5.25% | [2] -28.7% | [3] 25.1% | [4] -18.9% | [5] -1.5% | [6] 24.6%

CC(O)COC(C)c1ccccc1 (stereo not given)
inactive: [1] 9.05% | [2] 0.3% | [3] -0.7% | [4] 5.35% | [5] -6.45% | [6] 2.1%

CC(=O)Oc1ccc(C2OC(=O)c3ccccc3N2C(C)=O)cc1 (stereo not given)
inactive: [1] 4.05% | [2] 27.6% | [3] 12.7% | [4] -6.3% | [5] 34.6% | [6] 26.9%

Cn1cnc([N+](=O)[O-])c1Sc1ccccc1C(=O)O
inactive: [1] -2.7% | [2] -0.15% | [3] -23.1% | [4] 23.6% | [5] -0.35% | [6] -12.1%

CCOC(CNCCC(=O)OC)OCC
inactive: [1] -31.9% | [2] -59.2% | [3] -23.4% | [4] -8% | [5] -5.35% | [6] -29.1%

CC(=O)OCCc1ccc2c(c1)OCO2
inactive: [1] -0.1% | [2] -11.8% | [3] 6.05% | [4] -30.9% | [5] -16.9% | [6] -6.15%

O=c1[nH]cnc2nc(N3CCN(c4ccccc4)CC3)sc12
inactive: [1] 18.8% | [2] 11.4% | [3] 19.8% | [4] -40.7% | [5] 4.9% | [6] 23.4%

CCOC1C(=O)C=COC1C(C)C (stereo not given)
inactive: [1] -2.5% | [2] -4.65% | [3] -2.75% | [4] 1.7% | [5] -1.75% | [6] -12.2%

CC1(C)N=C(c2ccccc2)SC1(C)C
inactive: [1] -13.6% | [2] -12.2% | [3] -21.8% | [4] -49.4% | [5] 1.65% | [6] -36.5%

Cc1cc(C)c2c(=O)cc(-c3cccc(Cl)c3)[nH]c2n1
inactive: [1] 15.6% | [2] -12.4% | [3] -25% | [4] -23.8% | [5] -50.7% | [6] -65.7%

COC(=O)/C=C/CCBr
inactive: [1] -13% | [2] -22.1% | [3] -17.6% | [4] -39.1% | [5] -5.2% | [6] -11.5%

O=C(Nc1ccccc1)Nc1ccc2ccccc2c1
inactive: [1] -7.75% | [2] -0.2% | [3] 2.1% | [4] -22.2% | [5] 12.9% | [6] -10.9%

CCCCNC(=O)OCc1cnc(C)n1Cc1ccccc1
inactive: [1] 2.8% | [2] -0.3% | [3] 6% | [4] 4.95% | [5] 4.1% | [6] 10.2%
